# Experimental data reported in the supplement of paper PMC10037445.
# The full ranking holds about 2,900 compounds; the median of “IRF Lucia reporter activity, fold change vs agonist alone” is about 0.9, and the highest 2% start at about 2.8. Many of the other results were omitted from the sample, so the highest values are more common in it than they were.
# Key:
# [1] = system: RAW-Dual; assay: IRF Lucia reporter activity, fold change vs agonist alone; cytotoxicity flag (confluency mask): not cytotoxic; higher = enhanced IRF activity
# Summary of the method: (§1)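 Library stock was pin-tooled at 50 nL into 384-well plates of RAW-Dual macrophages (50,000 cells/well, DMEM), followed 1 h later by a PRR agonist, and the cells were kept at 37 °C, 5% CO2. Supernatant collected after 20 hours was read for IRF by QuantiLuc luminescence and for NF-κB by QuantiBlue absorbance at 620 nm. Reporter activity is fold change over agonist-alone wells, and a well counted as cytotoxic when its IncuCyte confluency was below 70% of agonist controls in both mask sets.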
# [2] = system: RAW-Dual; assay: IRF Lucia reporter activity, fold change vs agonist alone; higher = enhanced IRF activity; conditions: library stock concentration (final ~1000-fold dilution): 10 mM, agonist: MPLA (TLR4) […]
# Summary of the method: as §1
# [3] = system: RAW-Dual; assay: IRF Lucia reporter activity, fold change vs agonist alone; cytotoxicity flag (confluency mask): cytotoxic (confluency <70% of control); higher = enhanced IRF activity
# Summary of the method: as §1
# [4] = agonist: 3'3'-cGAMP (STING) 10 ug/mL
# [5] = cytotoxicity flag (confluency mask): not cytotoxic
# [6] = cytotoxicity flag (confluency mask): cytotoxic (confluency <70% of control)
smiles,measurement,setting,value
CCn1cc(C(=O)O)c(=O)c2c(N)c(F)c(NC3CCCCC3)cc21 (library stock concentration (final ~1000-fold dilution): 10 mM),IRF Lucia reporter activity,[1]; [4],0.545
same,IRF Lucia reporter activity,[1]; agonist: LPS (TLR4) 0.1 ug/mL,0.223
CCOC(=O)c1ccc(NC2CCCCC2)c(N)c1,IRF Lucia reporter activity,[2]; [5],1.83
CCOC(=O)c1ccc(N)cc1.Cl,IRF Lucia reporter activity,[2]; [5],1.01
CCOC(=O)c1ccc(NC2CCCCC2)c(N)c1 (library stock concentration (final ~1000-fold dilution): 10 mM),IRF Lucia reporter activity,[1]; [4],1.04
same,IRF Lucia reporter activity,[1]; agonist: LPS (TLR4) 0.1 ug/mL,4.71
CCOC(=O)c1ccc(N)cc1.Cl (library stock concentration (final ~1000-fold dilution): 10 mM),IRF Lucia reporter activity,[1]; [4],0.942
same,IRF Lucia reporter activity,[1]; agonist: LPS (TLR4) 0.1 ug/mL,1.15
NC(=O)C1CCC2CN1C(=O)N2OS(=O)(=O)O (stereo unspecified),IRF Lucia reporter activity,[2]; [5],1.13
NC(=O)C1CCC2CN1C(=O)N2OS(=O)(=O)O (stereo unspecified) (library stock concentration (final ~1000-fold dilution): 10 mM),IRF Lucia reporter activity,[1]; [4],1.1
same,IRF Lucia reporter activity,[1]; agonist: LPS (TLR4) 0.1 ug/mL,1.21
Oc1cc(CNC(=S)/C=C/c2cc(O)c(O)c(Br)c2)cc(O)c1O (library stock concentration (final ~1000-fold dilution): 10 mM),IRF Lucia reporter activity,[1]; [4],0.312
same,IRF Lucia reporter activity,[1]; agonist: LPS (TLR4) 0.1 ug/mL,4.35
O=C1CCC(N2Cc3c(OCc4ccc(CN5CCOCC5)cc4)cccc3C2=O)C(=O)N1 (stereo unspecified) (library stock concentration (final ~1000-fold dilution): 10 mM),IRF Lucia reporter activity,[1]; [4],1.05
same,IRF Lucia reporter activity,[1]; agonist: LPS (TLR4) 0.1 ug/mL,1.02
COc1cc(O)c(C(=O)Nc2nc(C(=O)NCCN(C(C)C)C(C)C)cs2)cc1OC.Cl.O.O.O (library stock concentration (final ~1000-fold dilution): 10 mM),IRF Lucia reporter activity,[1]; [4],0.967
same,IRF Lucia reporter activity,[1]; agonist: LPS (TLR4) 0.1 ug/mL,0.665
COc1cc(O)c(C(=O)Nc2nc(C(=O)NCCN(C(C)C)C(C)C)cs2)cc1OC.Cl.O.O.O,IRF Lucia reporter activity,[2]; [5],1.03
CCCS(=O)(=O)Nc1ccc(F)c(C(=O)c2c[nH]c3ncc(-c4ccc(Cl)cc4)cc23)c1F (library stock concentration (final ~1000-fold dilution): 10 mM),IRF Lucia reporter activity,[1]; [4],0.195
same,IRF Lucia reporter activity,[1]; agonist: LPS (TLR4) 0.1 ug/mL,0.356
COc1ncc(-c2ccc3nccc(-c4ccnnc4)c3c2)cc1NS(=O)(=O)c1ccc(F)cc1F,IRF Lucia reporter activity,[2]; [5],1.11
COc1cc2nccc(Oc3ccc(NC(=O)Nc4ccc(F)cc4F)c(F)c3)c2cc1OC (library stock concentration (final ~1000-fold dilution): 10 mM),IRF Lucia reporter activity,[3]; [4],1.02
same,IRF Lucia reporter activity,[3]; agonist: LPS (TLR4) 0.1 ug/mL,0.826
COc1ncc(-c2ccc3nccc(-c4ccnnc4)c3c2)cc1NS(=O)(=O)c1ccc(F)cc1F (library stock concentration (final ~1000-fold dilution): 10 mM),IRF Lucia reporter activity,[1]; [4],1.09
same,IRF Lucia reporter activity,[1]; agonist: LPS (TLR4) 0.1 ug/mL,3.52
COc1cc2nccc(Oc3ccc(NC(=O)Nc4ccc(F)cc4F)c(F)c3)c2cc1OC,IRF Lucia reporter activity,[2]; [6],1.23
CCCS(=O)(=O)Nc1ccc(F)c(C(=O)c2c[nH]c3ncc(-c4ccc(Cl)cc4)cc23)c1F,IRF Lucia reporter activity,[2]; [5],0.473
Cc1nc(Nc2ncc(C(=O)Nc3c(C)cccc3Cl)s2)cc(N2CCN(CCO)CC2)n1.Cl (library stock concentration (final ~1000-fold dilution): 10 mM),IRF Lucia reporter activity,[1]; [4],0.0778
same,IRF Lucia reporter activity,[1]; agonist: LPS (TLR4) 0.1 ug/mL,1.07
Cc1nc(Nc2ncc(C(=O)Nc3c(C)cccc3Cl)s2)cc(N2CCN(CCO)CC2)n1.Cl,IRF Lucia reporter activity,[2]; [5],0.77
C=C1CCN(C(C)C(O)(Cn2cncn2)c2ccc(F)cc2F)CC1 (stereo unspecified),IRF Lucia reporter activity,[2]; [6],2.14
C=C1CCN(C(C)C(O)(Cn2cncn2)c2ccc(F)cc2F)CC1 (stereo unspecified) (library stock concentration (final ~1000-fold dilution): 10 mM),IRF Lucia reporter activity,[3]; [4],1.25
same,IRF Lucia reporter activity,[3]; agonist: LPS (TLR4) 0.1 ug/mL,2.38
CC(C)(C)NC(=O)c1cncn1C1CCN(c2ccc(-c3nnc(C(F)(F)F)o3)cn2)CC1 (library stock concentration (final ~1000-fold dilution): 10 mM),IRF Lucia reporter activity,[1]; [4],1.33
same,IRF Lucia reporter activity,[1]; agonist: LPS (TLR4) 0.1 ug/mL,3.77
CC(C)CC(NC(=O)CNC(=O)c1cc(Cl)ccc1Cl)B(O)O (stereo unspecified) (library stock concentration (final ~1000-fold dilution): 10 mM),IRF Lucia reporter activity,[1]; [4],1
same,IRF Lucia reporter activity,[1]; agonist: LPS (TLR4) 0.1 ug/mL,1.16
CC(C)CC(NC(=O)CNC(=O)c1cc(Cl)ccc1Cl)B(O)O (stereo unspecified),IRF Lucia reporter activity,[2]; [5],1.08
COc1ccc2c(OC3CC4C(=O)NC5(C(=O)NS(=O)(=O)C6CC6)CC5/C=C\CCCCN(C)C(=O)C4C3)cc(-c3nc(C(C)C)cs3)nc2c1C (stereo unspecified) (library stock concentration (final ~1000-fold dilution): 10 mM),IRF Lucia reporter activity,[1]; [4],1.04
same,IRF Lucia reporter activity,[1]; agonist: LPS (TLR4) 0.1 ug/mL,1.18
COc1ccc2c(OC3CC4C(=O)NC5(C(=O)NS(=O)(=O)C6CC6)CC5/C=C\CCCCN(C)C(=O)C4C3)cc(-c3nc(C(C)C)cs3)nc2c1C (stereo unspecified),IRF Lucia reporter activity,[2]; [5],1.05
Cc1ccc(/C(=C\CN2CCCC2)c2ccccn2)cc1.Cl.O (library stock concentration (final ~1000-fold dilution): 10 mM),IRF Lucia reporter activity,[1]; [4],0.877
same,IRF Lucia reporter activity,[1]; agonist: LPS (TLR4) 0.1 ug/mL,0.728
Cc1ccc(/C(=C\CN2CCCC2)c2ccccn2)cc1.Cl.O,IRF Lucia reporter activity,[2]; [5],1.09
CC(C)(O)c1cc(Nc2cc(Oc3cn(C4CC4)nc3C3CCOCC3)ccn2)ccn1 (library stock concentration (final ~1000-fold dilution): 10 mM),IRF Lucia reporter activity,[1]; [4],1.14
same,IRF Lucia reporter activity,[1]; agonist: LPS (TLR4) 0.1 ug/mL,1.53
NC1CCCN(c2c(/C=C3\SC(=O)NC3=O)cccc2-c2ccccc2)C1 (stereo unspecified) (library stock concentration (final ~1000-fold dilution): 10 mM),IRF Lucia reporter activity,[1]; [4],0.968
same,IRF Lucia reporter activity,[1]; agonist: LPS (TLR4) 0.1 ug/mL,1.16
NC1CCCN(c2c(/C=C3\SC(=O)NC3=O)cccc2-c2ccccc2)C1 (stereo unspecified),IRF Lucia reporter activity,[2]; [5],1.1
CS(=O)(=O)CCNCc1ccc(-c2ccc3ncnc(Nc4ccc(OCc5cccc(F)c5)c(Cl)c4)c3c2)o1 (library stock concentration (final ~1000-fold dilution): 10 mM),IRF Lucia reporter activity,[1]; [4],0.277
same,IRF Lucia reporter activity,[1]; agonist: LPS (TLR4) 0.1 ug/mL,1.43
CS(=O)(=O)CCNCc1ccc(-c2ccc3ncnc(Nc4ccc(OCc5cccc(F)c5)c(Cl)c4)c3c2)o1.Cc1ccc(S(=O)(=O)O)cc1.Cc1ccc(S(=O)(=O)O)cc1 (library stock concentration (final ~1000-fold dilution): 10 mM),IRF Lucia reporter activity,[1]; [4],0.264
same,IRF Lucia reporter activity,[1]; agonist: LPS (TLR4) 0.1 ug/mL,3.36
CS(=O)(=O)CCNCc1ccc(-c2ccc3ncnc(Nc4ccc(OCc5cccc(F)c5)c(Cl)c4)c3c2)o1.Cc1ccc(S(=O)(=O)O)cc1.Cc1ccc(S(=O)(=O)O)cc1,IRF Lucia reporter activity,[2]; [5],1.28
CS(=O)(=O)CCNCc1ccc(-c2ccc3ncnc(Nc4ccc(OCc5cccc(F)c5)c(Cl)c4)c3c2)o1.Cc1ccc(S(=O)(=O)O)cc1.Cc1ccc(S(=O)(=O)O)cc1.O (library stock concentration (final ~1000-fold dilution): 10 mM),IRF Lucia reporter activity,[1]; [4],0.259
same,IRF Lucia reporter activity,[1]; agonist: LPS (TLR4) 0.1 ug/mL,2.46
CS(=O)(=O)CCNCc1ccc(-c2ccc3ncnc(Nc4ccc(OCc5cccc(F)c5)c(Cl)c4)c3c2)o1.Cc1ccc(S(=O)(=O)O)cc1.Cc1ccc(S(=O)(=O)O)cc1.O,IRF Lucia reporter activity,[2]; [5],1.8
CS(=O)(=O)CCNCc1ccc(-c2ccc3ncnc(Nc4ccc(OCc5cccc(F)c5)c(Cl)c4)c3c2)o1,IRF Lucia reporter activity,[2]; [5],1.6
COc1cc(F)c(C(C)C)cc1-c1ccc(C(F)(F)F)cc1CN1C(=O)OC(c2cc(C(F)(F)F)cc(C(F)(F)F)c2)C1C (stereo unspecified),IRF Lucia reporter activity,[2]; [5],1.1
COc1cc(F)c(C(C)C)cc1-c1ccc(C(F)(F)F)cc1CN1C(=O)OC(c2cc(C(F)(F)F)cc(C(F)(F)F)c2)C1C (stereo unspecified) (library stock concentration (final ~1000-fold dilution): 10 mM),IRF Lucia reporter activity,[1]; [4],1.12
same,IRF Lucia reporter activity,[1]; agonist: LPS (TLR4) 0.1 ug/mL,1.14
Cc1nc(N)sc1-c1ccnc(Nc2ccc(N3CCOCC3)cc2)n1,IRF Lucia reporter activity,[2]; [5],0.0284
Cc1ccc(NC(=O)c2ccc(CN3CCN(C)CC3)cc2)cc1Nc1nccc(-c2cccnc2)n1,IRF Lucia reporter activity,[2]; [5],1.29
CC(C)(O)CNc1nc(Nc2ccnc(C(F)(F)F)c2)nc(-c2cccc(C(F)(F)F)n2)n1 (library stock concentration (final ~1000-fold dilution): 10 mM),IRF Lucia reporter activity,[1]; [4],1
same,IRF Lucia reporter activity,[1]; agonist: LPS (TLR4) 0.1 ug/mL,1.29
COc1cc(N2CCN(C)CC2)ccc1Nc1nccc(-c2cn(C)c3cnccc23)n1 (library stock concentration (final ~1000-fold dilution): 10 mM),IRF Lucia reporter activity,[1]; [4],0.0231
same,IRF Lucia reporter activity,[1]; agonist: LPS (TLR4) 0.1 ug/mL,0.154
Cc1ccc(NC(=O)c2ccc(CN3CCN(C)CC3)cc2)cc1Nc1nccc(-c2cccnc2)n1 (library stock concentration (final ~1000-fold dilution): 10 mM),IRF Lucia reporter activity,[1]; [4],0.549
same,IRF Lucia reporter activity,[1]; agonist: LPS (TLR4) 0.1 ug/mL,0.944
Cc1nc(N)sc1-c1ccnc(Nc2ccc(N3CCOCC3)cc2)n1 (library stock concentration (final ~1000-fold dilution): 10 mM),IRF Lucia reporter activity,[1]; [4],0.0149
same,IRF Lucia reporter activity,[1]; agonist: LPS (TLR4) 0.1 ug/mL,0.023
Nc1ncc(-c2ccnc(Nc3ccncc3)n2)c(CC2CC2)n1 (library stock concentration (final ~1000-fold dilution): 10 mM),IRF Lucia reporter activity,[3]; [4],0.336
same,IRF Lucia reporter activity,[3]; agonist: LPS (TLR4) 0.1 ug/mL,3.92
CC(C)(O)CNc1ncc(-c2ccnc(Nc3ccncc3)n2)c(CC2CC2)n1 (library stock concentration (final ~1000-fold dilution): 10 mM),IRF Lucia reporter activity,[1]; [4],0.364
same,IRF Lucia reporter activity,[1]; agonist: LPS (TLR4) 0.1 ug/mL,10.3
COc1cc(N2CCN(C)CC2)ccc1Nc1nccc(-c2cn(C)c3cnccc23)n1,IRF Lucia reporter activity,[2]; [5],0.246
CC(C)(O)CNc1ncc(-c2ccnc(Nc3ccnc(Cl)c3)n2)c(CC2CC2)n1 (library stock concentration (final ~1000-fold dilution): 10 mM),IRF Lucia reporter activity,[1]; [4],0.0702
same,IRF Lucia reporter activity,[1]; agonist: LPS (TLR4) 0.1 ug/mL,3.2
Cc1c(NC(=O)OCC2COCCN2)cn2ncnc(Nc3ccc4c(cnn4Cc4cccc(F)c4)c3)c12 (stereo unspecified),IRF Lucia reporter activity,[2]; [5],1.3
Cc1c(NC(=O)OCC2COCCN2)cn2ncnc(Nc3ccc4c(cnn4Cc4cccc(F)c4)c3)c12 (stereo unspecified) (library stock concentration (final ~1000-fold dilution): 10 mM),IRF Lucia reporter activity,[1]; [4],0.267
same,IRF Lucia reporter activity,[1]; agonist: LPS (TLR4) 0.1 ug/mL,1.28
